Results from PubChem BioAssay (NCI).
About 83,000 compounds went through this panel and 20% of them were active in at least one assay; those are over-represented in the sample as a whole.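 In brief: 96-well plates, 48 h treatment, single concentration, percent growth endpoint.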 Values without a mark were called inactive. Activity calls are given as the source filed them. How the source made its calls: active means growth percent below 10; inactive means the rest.

Columns and labels:
Assay in all cases: NCI-60 one-dose screen, 48 h (100 = growth as untreated, 0 = no growth, -100 = all killed)
NCI-H23 lung = conditions: 10 µM unless noted
NCI-H226 lung = conditions: 10 µM unless noted
NCI-H322M lung = conditions: 10 µM unless noted
NCI-H460 lung = conditions: 10 µM unless noted
HOP-92 NSCLC = conditions: 10 µM
NCI-H522 lung = conditions: 10 µM
A549/ATCC NSCLC = conditions: 10 µM unless noted
786-0 renal = conditions: 10 µM unless noted
COLO 205 colon = conditions: 10 µM unless noted
DU-145 prostate = conditions: 10 µM unless noted
K-562 leukemia = conditions: 10 µM unless noted
MALME-3M melanoma = conditions: 10 µM unless noted
MDA-MB-231 breast = conditions: 10 µM unless noted
RXF 393 renal = conditions: 10 µM unless noted
SF-268 CNS = conditions: 10 µM unless noted
SF-295 CNS = conditions: 10 µM unless noted
SF-539 CNS = conditions: 10 µM unless noted
UACC-257 melanoma = conditions: 10 µM unless noted
HOP-62 NSCLC = conditions: 10 µM unless noted
M14 melanoma = conditions: 10 µM unless noted

Compound	growth (NCI-H23 lung)	growth (NCI-H226 lung)	growth (NCI-H322M lung)	growth (NCI-H460 lung) [%]	growth (HOP-92 NSCLC)	growth (NCI-H522 lung)	growth (A549/ATCC NSCLC)	growth (786-0 renal)	growth (COLO 205 colon)	growth (DU-145 prostate)	growth (K-562 leukemia)	growth (MALME-3M melanoma)	growth (MDA-MB-231 breast)	growth (RXF 393 renal)	growth (SF-268 CNS)	growth (SF-295 CNS)	growth (SF-539 CNS)	growth (UACC-257 melanoma)	growth (HOP-62 NSCLC)	growth (M14 melanoma)
CC1(C)CC(=O)C2=C(C1)Oc1nc(N)c(C#N)c(N)c1C2c1ccc(F)cc1 (stereo unspecified)	133%	106%	123%	117	76.4%	146%	110%	94.2%	127%	95.7%	85.9%	117%	88.7%	-1.27% (active)	117%	110%	86.9%	94.8%		
CC(=O)N(N=O)c1ccc([N+](=O)[O-])cc1Cl	34%	68.3%	74.3%		31.6%		61.7%	74.1%	97.6%	82.2%	49.5%	58.9%	58.9%	83.9%	78.5%	66.9%	72.7%	45.4%	97%	64.6%
C=C1CCC2C3(C)COC(c4ccccc4)OC3CCC2(C)C1C/C=C1/C(=O)OCC1O (stereo unspecified)	87.2%	92.2%	87.3%			55.4%		91%				99.8%	89.4%			87.6%			117%	
COc1cc2c(c(OC)c1OC)C(=O)CC(c1cccc(C(=O)Nc3cccc(Br)c3)c1)O2 (stereo unspecified)	97%	85.1%	81.5%		55.3%	51.7%	77.9%	84%		87%	49.8%	85%	63.7%	88.8%	73.6%	86.7%	86.8%	76.8%	86%	73.1%
O=C(Nn1cnc2ccccc21)N1CCCC1	111%	105%	86.7%	117	74.1%	104%	109%	80.3%	117%	102%	94%	92.2%	94.2%	109%	117%	98.7%	91.8%	101%		
Cc1ccc(C(=O)Nc2ccc(CN3CCN(C)CC3)c(C(F)(F)F)c2)cc1C#Cc1cnc(N)c2ccc(F)cc12	-77.3% (active)	-45.5% (active)	-99.3% (active)		-90.3% (active)	-75.1% (active)	-87.5% (active)	-85.3% (active)		-91.7% (active)	-78.2% (active)	-88.4% (active)	-90.7% (active)	-90.8% (active)	-75.2% (active)	-76.9% (active)	-92.5% (active)	-60.9% (active)	-68.8% (active)	-83.1% (active)
O=C(Nc1ccc(Cl)cn1)C1(c2ccccc2)CCCCC1	114%	103%	119%	102	60.7%	140%	110%	97.5%	103%	86.5%	67.1%	112%	87.7%	-1.25% (active)	108%	110%	96.7%	109%		
CCOC(=O)CNS(=O)(=O)CC(=O)c1ccccc1	101%	101%	87.9%				116%	97.5%	130%	117%	86.8%	83%	97.3%	117%	124%	118%		132%	83.8%	93.4%
O=C(Nc1cccc(Cn2c(=O)[nH]c3ccc(Oc4ncccn4)cc3c2=O)c1)c1ccc(Cl)cc1	46.9%	34.6%	61.5%		52.8%		46.9%	70.5%		62.3%	4.84% (active)	41%	53.6%	51.4%	56.8%	39.4%	59.2%	25.9%	55.2%	
CCCCCC(=C/c1ccccc1)/C=N/N=C(N)N	44.6%	66%	20.3%			-65.3% (active)		-65.4% (active)	-93.9% (active)		5.26% (active)	37%		-31.3% (active)		-64.3% (active)	45.5%		-4.74% (active)	-64.5% (active)
Cc1ccc(S(=O)(=O)Nc2cccc(Cn3c(=O)[nH]c4ccc(Oc5ncccn5)cc4c3=O)c2)cc1	85.4%	86.1%	79.9%		62.9%	33.6%	90.7%	95.9%		95.6%	26.6%	59.8%	77.4%	80.5%	82.3%	74.4%	71.7%	73.3%	72.2%	59.1%
Brc1c(-c2ccncc2)nc2n1CCS2	113%	93.4%	107%	103	73.9%	76.5%	94.1%	26.3%	120%	116%	111%	114%	101%	84.6%	107%	102%	119%	91.1%		
COCC(=O)NNc1[nH]c(-c2ccc(OC)cc2)cc1C#N	100%	106%	33.4%	117	95.4%	104%	112%	95.3%	115%	111%	96.9%	112%	102%	114%	119%	96%	96.2%	109%		
O=C(O)/C(Br)=C/c1c[nH]c2ccc(Br)cc12	99.6%	108%	116%	122	174%	110%	117%	101%	156%	115%	68%	106%	102%	109%	124%	102%	112%	117%		
COc1ccc(-n2nnnc2-c2cn[nH]c2C(F)(F)F)cc1	128%	91%	105%	110	91.8%	79.3%	104%	106%	96.8%	101%	87.2%	107%	83.4%	-6.74% (active)	109%	88.3%	89.6%	93.7%		
CCCCCCN(CCCCCC)CCC(=O)Nc1ccc(S(=O)(=O)c2ccc(NC(=O)CCN(CCCCCC)CCCCCC)cc2)cc1	84.3%	78.6%	75.3%		69.4%		94.1%	90.5%	74.1%	95.4%	7.37% (active)	96%	61%	83.3%	80.1%	100%	94.7%	99.8%	76.8%	88.9%
COc1ccc(-c2cc(C#N)c(NNC(C)=O)[nH]2)cc1	91.4%	104%	117%	128	178%	107%	115%	95.3%	129%	123%	47.5%	106%	106%	118%	122%	101%	112%	108%		
C/C=C(/C)C(=O)OC1C=C(CO)C(=O)C(OC(=O)C2(C)OC2C)C1C(C)C (stereo unspecified)	-63.1% (active)	-36.4% (active)	-3.37% (active)		-35.1% (active)	-79.5% (active)	-23.5% (active)	-89.7% (active)		6.72% (active)	1.51% (active)	-77.4% (active)	1.48% (active)	-74.3% (active)	13.3%	-20.5% (active)	-65.6% (active)	-9.59% (active)	0.921% (active)	-49.2% (active)
